# From PubChem BioAssay
# NPC1 prom act: qHTS Assay for NPC1 Promoter Activators. Huh7 NPC1 promoter luciferase reporter, 24 h. AID 485313, 2010. hit rate 2.4% among 320,000. Potency, µM (highest dose often 9.22 µM), without a hit: at the top dose activation, actives largely listed as activators; also: % of control where 0% means no effect; nearly all actives have a fitted effect of over 60% in size
#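 Luminescence from an NPC1 promoter-driven luciferase reporter in stably transfected Huh7 cells was measured after 24 h compound treatment at 37 °C, followed by 10 min ambient incubation with luciferase detection reagent.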
# ELG1 genotox: qHTS screen for small molecules that induce genotoxicity in human embryonic kidney (HEK293T) cells expressing luciferase-tagged ELG1; HEK293T ELG1-luciferase reporter, luminescence, 16 h; Potency, µM (titrated, usually from 46 µM), inactives show at the highest dose activity change, positive = activation, actives largely listed as activators; hit rate 1.3% among 330,000; AID 504466, 2011; also: % of control where 0% means no effect; nearly all actives have a fitted effect of over 60% in size
#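 HEK293T cells expressing luciferase-tagged ELG1 were treated with compound or DMSO for 16 hr at 37°C. Luciferase activity was then read after 30 min with ONE-Glo at room temperature; rising signal flags genetic stress.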
# FLuc modulator: qHTS profiling assay for firefly luciferase inhibitor/activator using purifed enzyme and Km concentrations of substrates (counterscreen for miR-21 project); Potency, µM (top dose mostly 57.5 µM), inactives show at the highest dose activity change, negative = inhibition, usual class: inhibitors; purified FLuc, Km substrates, luminescence inhibition; Luciferin 4-monooxygenase (Photinus pyralis), P08659; AID 588342, 2011; hit rate 6.9% among 360,000;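 also: plate controls were vehicle for no effect and reference inhibitor for full effect; nearly all actives have a fitted effect of over 55% in size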
# Target sequence (P08659 whole entry, looked up): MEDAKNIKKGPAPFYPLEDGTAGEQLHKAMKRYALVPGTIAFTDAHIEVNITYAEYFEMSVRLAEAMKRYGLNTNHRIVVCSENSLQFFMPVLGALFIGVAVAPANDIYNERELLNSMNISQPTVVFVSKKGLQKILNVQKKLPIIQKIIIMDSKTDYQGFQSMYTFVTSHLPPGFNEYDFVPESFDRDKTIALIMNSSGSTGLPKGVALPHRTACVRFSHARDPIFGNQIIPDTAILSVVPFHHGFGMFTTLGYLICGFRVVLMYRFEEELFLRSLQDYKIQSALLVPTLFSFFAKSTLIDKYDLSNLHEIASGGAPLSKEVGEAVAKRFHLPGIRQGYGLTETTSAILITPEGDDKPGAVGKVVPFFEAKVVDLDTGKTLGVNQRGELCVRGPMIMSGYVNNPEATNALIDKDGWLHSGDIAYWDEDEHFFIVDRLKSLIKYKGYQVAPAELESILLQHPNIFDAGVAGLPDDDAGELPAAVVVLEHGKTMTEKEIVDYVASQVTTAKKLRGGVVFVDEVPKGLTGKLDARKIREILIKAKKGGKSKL
#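 Purified P. pyralis luciferase, 10 nM final, with Km-level 10 uM D-luciferin and 10 uM ATP in 50 mM Tris acetate pH 7.5, 10 mM Mg acetate, 0.01% Tween-20, 0.05% BSA; 6-point qHTS titration about 60 µM downward; luminescence read.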
# SMN2 splice up: qHTS Assay for Enhancers of SMN2 Splice Variant Expression; HEK293 SMN2-luciferase splicing reporter, luminescence, 30-36 h; Potency, µM (series often up to 46.1 µM), for the others: at the top dose activity change, positive = activation, usual class: activators; hit rate 2.8% among 210,000; AID 1458, 2008; also: % of control where 0% means no effect; nearly all actives have a fitted effect of over 55% in size
#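 HEK293 cells carry an SMN2 minigene-luciferase reporter in which exon 7 inclusion puts luciferase in frame. Cells were seeded at 2000 cells/well, attached for 10-12 hours, then exposed to compounds for 30-36 hours at 37C before ONE-Glo luminescence.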
# Rab9 prom act: qHTS Assay for Rab9 Promoter Activators. Huh7 Rab9 promoter-luciferase reporter, luminescence, 24 h. Potency, µM (series often up to 9.22 µM), without a hit: top-dose activation, negative = inhibition, usual class: activators. hit rate 2.8% among 320,000. AID 485297, 2010; also: % of control where 0% means no effect; nearly all actives have a fitted effect of over 60% in size
#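 Luminescence read-out: Huh7 cells stably expressing Rab9-luciferase, treated 24 h with compound at 37 °C, then lysed with luciferase reagent for 10 min at ambient before reading.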
# ELG1 repair inh: qHTS screen for small molecules that inhibit ELG1-dependent DNA repair in human embryonic kidney (HEK293T) cells expressing luciferase-tagged ELG1; Potency, µM (series often up to 46.1 µM), for the others: at the highest dose activity change, negative = inhibition, hits mostly inhibitors; HEK293T ELG1-luciferase reporter, luminescence, 16 h; DNA damage induced by 5-fluorouridine; hit rate 2.3% among 330,000; also: % is scaled to controls: 0 for no effect and ±100 for the full control effect; nearly all actives have a fitted effect of over 55% in size
#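 In this reporter screen, reduction of luminescence relative to DMSO vehicle indicated activity. Compounds and 5-fluorouridine were added together to 2,000 cells per well, incubated for 16 hr at 37 °C, then developed with ONE-Glo.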
# Numbers without * were called inactive; ? = inconclusive; . = no result given; [ ] = dose if it differs, or a comment. Shown are actives, neighbours in structure and some others; about 9.3% of the full set was active somewhere. Calls follow the shape of the dose curve; as a rule, active = well fitted curve in the direction sought with a large enough effect; inconclusive = small, poorly fitted or top-dose-only effect, or another doubt; inactive = no such curve, though single readings can be large; an effect the other way counts as inactive or inconclusive. Potency is read from the fitted curve at half-maximal effect.
SMILES,NPC1 prom act,ELG1 genotox,FLuc modulator,SMN2 splice up,Rab9 prom act,ELG1 repair inh
COC(=O)c1ccccc1NC1OC(=O)c2ccccc21 (stereo unspecified),1%,0%,-2%,.,6%,2%
O=C(CSc1nnc(NC(=O)c2cccc(Br)c2)s1)NCC1CCCO1 (stereo unspecified),?,?,8.5µM*,.,.,29%
Cc1cccc(/C=N/Nc2nncc3ccccc23)c1,0.56µM*,0.46µM*,0.85µM*,2.5µM*,0.32µM*,?
CC(C)CSc1nsc(N)n1,?,16µM*,?,20%,?,?
CN(C)/C=C/C(=O)c1ccc(Oc2ncccn2)cc1,-3%,15%,6%,15%,0%,9%
Nc1nc2nc(-c3ccc(F)cc3)cc(C(F)(F)F)n2n1,-5%,?,-1%,9%,-6%,11%
CCc1cc(C(=O)Nc2ccc(OC)nc2)sc1C,13%,9%,21µM*,.,-34%,?
Cc1cc(=O)[nH]c(SCC(=O)N2CCN(C(=O)c3ccco3)CC2)n1,.,-1%,.,.,.,0%
CC1CCN(c2oc(-c3ccccc3Cl)nc2C#N)CC1,?,?,11µM*,.,?,?
O=C(COc1ccccc1)OCC(=O)c1c[nH]c2ccccc12,4%,0%,?,.,8%,7%
CCOc1ccc(S(=O)(=O)Nc2nc3ccc(OC)cc3s2)cc1,-4%,6%,2%,-3%,1%,18%
Cc1cccc(-c2sc(Nc3ccccc3)n[n+]2-c2ccc(F)cc2)c1,1%,-1%,-2%,.,0%,-8%
O=C(/C=C/Nc1cccc(O)c1)c1ccccc1,?,?,0.17µM*,?,23%,?
CN(CCc1ccccc1)C1CCCN(S(=O)(=O)c2cccc(F)c2)C1 (stereo unspecified),-2%,0%,3%,.,4%,0%
COCCNC(=S)NC1CC2CCC(C1)N2Cc1ccccc1 (stereo unspecified),3%,4%,0%,.,6%,0%
CC(=O)Nc1ccc(C(=O)OCC(=O)c2ccc(F)cc2)cc1,-3%,7%,-12%,11%,-3%,18%
Oc1cccc2ccc(/C=C/c3ccccc3Cl)nc12,?,18µM*,1.9µM*,.,4%,?
CCSc1nsc(NC(=O)Nc2ccc(F)cc2F)n1,?,6%,5.4µM*,.,?,?
COC(=O)C1C(=O)c2c([nH]c(C(=O)OC3CCCCC3)c2C)CC1C (stereo unspecified),2.8µM*,?,1.7µM*,13µM*,2.8µM*,?
O=C1/C(=C/c2cccnc2)CC/C1=C\c1cccnc1,-2%,-22%,?,-21%,-9%,?
COC(=O)Cn1c(=NC(=O)c2cccc(OC)c2)sc2cc(OC)ccc21,12%,-1%,3µM*,-8%,11%,?
COc1ccc(-c2cccc(C(=O)Nc3ccc(OC)c(OC)c3)c2)cc1,-9%,0%,11µM*,-23%,0%,-18%
Cc1ccc(C(=O)N/C(N)=N/c2nc3ccccc3o2)cc1,?,?,-15%,-27%,?,?
O=C(NCc1ccco1)c1cc(S(=O)(=O)N2CCCC2)ccc1Cl,1%,-5%,-1%,.,-2%,-8%
CCc1ccc(OCC(=O)N/N=C(\C)c2ccc3c(c2)OCCO3)cc1,1%,-5%,?,8%,-4%,-2%
SMILES,NPC1 prom act,ELG1 genotox,FLuc modulator,SMN2 splice up,Rab9 prom act,ELG1 repair inh
Cc1ccc(C(=O)N/N=C\c2cccs2)cn1,21%,-4%,24µM*,3%,18%,?
Fc1cccc2sc(Nc3nc4cc5c(cc4s3)OCCO5)nc12,4µM*,1.2µM*,1.2µM*,?,0.71µM*,?
COc1ccc(OC)c(C2=NS(=O)(=O)N(C)C(C(=O)Nc3ccc(C(C)=O)cc3)=C2)c1,-2%,-6%,-3%,.,-4%,?
CCOc1cccc2cc(C(=O)NCc3ccccc3)c(=N)oc12,-1%,16%,17µM*,.,1%,23%
CCOc1ccc(/C=C/C(=O)c2c(O)cc(C)oc2=O)cc1,?,16%,6.7µM*,.,?,?
CCn1nc(NS(=O)(=O)c2ccc(NC(C)=O)cc2)c2cc3cc(C)ccc3nc21,9%,12%,11µM*,.,5%,?
O=Cc1cn(-c2ccccc2)nc1-c1ccc2c(c1)OCCO2,11%,10%,4.8µM*,13µM*,17%,?
Cc1ccc(Nc2c(-c3ccc(N(C)C)cc3)nc3ccccn23)cc1,.,.,7.6µM*,15%,.,.
COc1cccc(NC(=O)CN(C)CC(=O)Nc2cccc(C(F)(F)F)c2)c1,-5%,-4%,0%,.,-5%,-11%
O=C(CCN1C(=O)/C(=C/c2ccc(F)cc2)SC1=S)Nc1cc([N+](=O)[O-])ccc1O,0%,-4%,12µM*,.,6%,11%
COc1ccccc1NC(=O)Nc1ccc(-n2ccc(C(F)(F)F)n2)cc1,?,-1%,11µM*,.,2.8µM*,?
CCOC(=O)N1CCN(C(=S)NC(=O)/C=C/c2ccc(C)cc2)CC1,-5%,0%,13µM*,.,-1%,0%
Cc1cccnc1NC(=O)Nc1ccc(Cl)cc1,-8%,?,4.3µM*,.,4µM*,?
Cc1cc(C)nc(Nc2n[nH]c(COc3ccccc3)n2)n1,?,0%,3%,-14%,?,?
Cc1csc(N(C(=O)c2ccc(S(=O)(=O)N(C)C)cc2)c2ccccc2)n1,0%,0%,1%,-7%,1%,5%
Cc1cc(NC(=O)CSc2nnc(NCc3ccccc3)s2)no1,-5%,-1%,-6%,.,-4%,-4%
O=C(CCSc1ccccc1)NCCSCc1ccco1,3%,-1%,19µM*,.,0%,1%
O=S(=O)(Nc1cccc(S(=O)(=O)N2CCCC2)c1)c1ccc(Cl)s1,1%,-1%,.,.,-4%,-4%
COc1ccc(NC(=O)C2Cc3ccccc3N2C(=O)c2ccccc2)cc1OC (stereo unspecified),.,.,-6%,.,.,.
Cc1ccc(Nc2nc3ccccc3o2)cc1F,?,5.8µM*,6µM*,?,1.6µM*,?
Nc1ccc(-c2nc3ccc(-c4nc5ccc(N)cc5[nH]4)cc3[nH]2)cc1,-5%[46.1 µM],.,.,?,10%[46.1 µM],.
Cc1csc(NC(=O)c2ccc3c(=O)n4c(nc3c2)CCCCC4)n1,3.5µM*,16%,8.5µM*,.,1.1µM*,?
Cc1csc2ncnc(N3CCN(C(=S)Nc4ccc(C(F)(F)F)cc4)CC3)c12,-3%,-12%,3%,.,-2%,-10%
CC(=O)NNc1ncnc2c1cnn2-c1ccc(C)cc1,-3%,?,?,.,5%,?
